Compound activity deposited in PubChem by The Scripps Research Institute Molecular Screening Center.
TEAD-YAP block: TEAD-YAP interaction inhibition. HEK-TIYL cells, TEAD-Gal4/YAP UAS-luciferase luminescence. 1.4% of 640,000 active. inhibition, % at 9.12 µM. AID 1259422; in the data active = inhibition above about 32%;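 also: 0% = median of test compound wells and 100% = reference inhibitor wells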
MITF inh: inhibitors of human MITF | O75030 | inhibition, % at 2.6 µM | AlphaScreen MITF homodimerization, bead proximity signal | AID 1259374 | 0.91% of 650,000 active; in the data active = inhibition above about 50%;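 also: 0% = vehicle wells with protein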
FBW7 act: activators of human E3 ligase FBW7; 0.13% of 650,000 active; normalized activity (activation), % at 26.1 µM; Q969H0; AlphaScreen FBW7–phospho-cyclin E peptide binding, activator screen; AID 1259310; in the data active = normalized activity above about 1.9%;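 also: purified mutant Fbw7 with reduced substrate affinity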
GPR151 activ: activators of human GPR151. Q8TDV0. PathHunter beta-arrestin GPR151 cells, luminescence. activation, % at 11.2 µM. 1% of 650,000 active. AID 1508602; in the data active = activation above about 4.9%;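 also: 0% = median of compound wells and 100% = cells with positive control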
Target sequence (Q8TDV0 whole entry, looked up): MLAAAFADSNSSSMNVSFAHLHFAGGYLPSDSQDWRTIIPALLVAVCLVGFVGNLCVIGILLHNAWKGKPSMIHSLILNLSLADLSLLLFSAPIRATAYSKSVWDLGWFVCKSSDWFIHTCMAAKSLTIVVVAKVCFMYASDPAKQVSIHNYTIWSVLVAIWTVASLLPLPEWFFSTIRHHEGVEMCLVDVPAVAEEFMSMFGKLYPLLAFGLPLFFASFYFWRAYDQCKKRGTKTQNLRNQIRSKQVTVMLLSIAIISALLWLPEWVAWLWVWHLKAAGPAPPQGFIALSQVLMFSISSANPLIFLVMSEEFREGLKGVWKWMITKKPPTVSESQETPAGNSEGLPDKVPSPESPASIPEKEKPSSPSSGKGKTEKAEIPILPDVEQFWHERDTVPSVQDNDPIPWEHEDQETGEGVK
MITF inh conf: confirmation of human MITF inhibitors; shares compounds with MITF inh; AlphaScreen MITF homodimerization, biotin/His-MITF beads; inhibition, % at 2.6 µM; 16% of 4,700 active; AID 1259372;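 active = inhibition above a cutoff derived from the DMSO control wells, cut at about 28% in these data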;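 also: 0% = MITF dimer wells with DMSO only; inhibitors lower the bead chemiluminescence by keeping MITF from dimerizing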
AlphaScreen DR: AlphaScreen optical interference, dose response counter-screen; AID 1259373; AlphaScreen optical interference counterscreen, cell-free; IC50, µM; 6% of 480 active; shares compounds with MITF inh; call rule not given here
AS interf ctr: optically interferes with AlphaScreen signal; 7.6% of 4,700 active; shares compounds with MITF inh; inhibition, % at 2.6 µM; AID 1259376; LysRS AlphaScreen counterscreen, signal interference, triplicate;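 active = inhibition above a cutoff derived from the DMSO control wells, cut at about 30% in these data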
* marks the source's active call; other numbers are inactive results; . = not tested or not shown. Most compounds without a hit are left out; they make up all but 3.5% or so of the library.

SMILES	TEAD-YAP block	MITF inh	FBW7 act	GPR151 activ	MITF inh conf	AS interf ctr	others
CC(C)=CC(=O)Nc1nnc(Cc2ccccc2)s1	-3	84*	0	-1	11	14
CCN(CC(=O)Nc1ccc(NC(C)=O)cc1)CC(=O)Nc1ccc(Cl)c(Cl)c1	-7	94*	0	-2	11	14
CN(C)S(=O)(=O)c1ccc(C(=O)Nc2ncnc3c2CCC3)cc1	9	55*	1	0	5	-8
CC(=O)Nc1ccc(N2C(=O)c3ccccc3C2(O)Cc2ccccc2)cc1 (stereo not given)	-2	55*	0	0	33*	16	AlphaScreen DR=>6.5
CN1CCN(CC(=O)Nc2sc3c(c2C(N)=O)CCCC3)CC1	6	72*	0	-1	17	14
Cn1c(=O)cc(OCCCC(=O)Nc2cccc(C#N)c2)c2ccccc21	5	-2	0	-1	.	.
N#CC(C#N)=C(N)/C(C#N)=C/c1ccc([N+](=O)[O-])o1	5	84*	-1	1	67*	6	AlphaScreen DR=>6.5
COc1ccccc1N1CCN(C(=S)NCCN(C)C)CC1	-5	77*	0	0	1	1
N#C/C(=C\c1cccc(OCC(N)=O)c1)c1ccc([N+](=O)[O-])cc1	5	2	0	1	.	.
COc1ccc(CN2CCN(CC3CC4C=CC3C4)CC2)c(OC)c1OC (stereo not given)	2	71*	0	0	-4	-7
CC(C(=O)N(C)Cc1ccccc1)N1CCN(C/C=C/c2ccccc2)CC1 (stereo not given)	-5	59*	0	-1	9	16
N#Cc1c(-c2ccc(Cl)cc2)cc(-c2ccccc2)nc1N	2	10	0	0	.	.
OC(COC1CCCc2ccccc21)CN1CCN(Cc2ccc3c(c2)OCO3)CC1 (stereo not given)	-5	80*	0	1	12	10
COc1ccc(/C=C2\C=C(c3ccccc3)N(c3cccc(Cl)c3Cl)C2=O)cc1Br	3	-4	0	2	.	.
O=C(NC1CCCCC1)N1CCN2C(=O)[C@H]3CCCN3C(=O)[C@H]2C1	-1	79*	0	0	73*	1	AlphaScreen DR=>6.5
O=C(/C=C/c1ccco1)NCCCCNC(=O)/C=C/c1ccco1	-29	57*	0	0	71*	8	AlphaScreen DR=>6.5
CCN(CC)CC(=O)Nc1ccc(OC)cc1	-9	52*	1	-1	28*	18	AlphaScreen DR=>6.5
COc1cccc(NCc2ccc(O)c3ncccc23)c1	92*	56*	-2	0	93*	92*
CCc1ccc(CN2CCN(S(=O)(=O)c3ccccc3[N+](=O)[O-])CC2)cc1	-4	28	0	0	.	.
Cc1ccc(-c2cnc3ccc(N[C@H](CO)C(C)C)nn23)cc1	17	-14	0	2	.	.
CCN(CC)S(=O)(=O)c1cccc(C(=O)N/N=C(\C)c2ccc(O)cc2O)c1	-2	-16	0	1	.	.
CCCn1c(/C=N/Nc2nc3ccccc3[nH]2)nc2ccccc21	1	17	0	1	.	.
Cc1cc(Br)ccc1OCC(=O)N(C(C)C)C(C)C	5	40	0	2	.	.
COc1ccccc1-c1cc(=O)n(CC(=O)NCc2ccc(F)cc2)c2c1CCCC2	2	10	0	0	.	.
O=C(c1cccc([N+](=O)[O-])c1)c1ccc2c(c1)C(=O)N(c1cccc(O)c1)C2=O	8	22	0	2	.	.
SMILES	TEAD-YAP block	MITF inh	FBW7 act	GPR151 activ	MITF inh conf	AS interf ctr	others
CCOc1cc(/C=C(/C#N)C(=O)NCc2ccccc2)ccc1OC	4	4	0	0	.	.
COc1ccccc1CNC(=O)Cn1nc(C(=O)N2CCOCC2)cc1C	-8	-5	0	2	.	.
O=C(Nc1cccc(NCc2ccc3c(c2)OCO3)c1)c1ccccc1Cl	10	4	0	0	.	.
O=C(Cn1cccc1)NCCc1ccccc1	-9	23	0	-2	.	.
O=C(O)c1cc(N/N=C/c2ccc(N3CCOCC3)s2)ccc1Cl	-16	76*	0	-1	60*	21	AlphaScreen DR=>7.1
C=CCc1cccc(OC)c1OCCCN1CCN(C)CC1	6	78*	0	-1	-9	1
Cc1nn(C)cc1-c1nc2cnccn2c1NC1CCCCC1	-17	-11	0	0	.	.
CCOC(=O)CCCCC(=O)c1c(C)n(C(=O)c2ccco2)c(=O)n1C(=O)c1ccco1	-1	99*	-1	0	102*	80*
Cc1ccc(S(=O)(=O)N(CC(=O)N2CCN(Cc3ccccc3)CC2)c2ccc(Cl)c(C(F)(F)F)c2)cc1	6	-50	0	0	.	.
COc1ccc(OC)c(/C=N\NC(=O)CNc2ccccc2C)c1	14	63*	0	-1	-1	0
NC(=O)c1ccccc1Nc1ccnc(Nc2ccc(N3CCOCC3)cc2)c1	27	-5	0	0	.	.
N#Cc1cc[n+](CC(=O)c2cccc([N+](=O)[O-])c2)cc1	1	63*	0	1	-16	-1
O=C(Cn1cncn1)NCC1Cc2cc(-c3cccnc3)ccc2O1 (stereo not given)	8	-3	0	3	.	.
COc1ccc(CN2CCN(Cc3cccc([N+](=O)[O-])c3)CC2)cc1OCc1ccccc1	-1	69*	0	0	6	-1
O=[N+]([O-])c1ccccc1OCCOCCn1cnc2ccccc21	-2	88*	0	0	12	11
CC(=O)Oc1cccc(C(=O)Nc2cc(C(=O)O)ccc2C)c1	15	102*	0	1	7	18
COCCNCCOc1ccc(C(C)C)c(C)c1	5	60*	0	-2	11	12
O=C(Nc1ccc([N+](=O)[O-])cc1O)c1ncn[nH]1	4	44	-2	0	.	.
CCN1CCN(S(=O)(=O)/C=C/c2ccccc2)CC1	2	74*	0	0	-10	-5
N#Cc1ccccc1CNCc1ccc(Cl)cc1	8	52*	0	0	-5	16
O=C1CC(N2CCN(c3ccc(Cl)cc3)CC2)C(=O)N1CCc1ccccc1 (stereo not given)	-8	53*	0	1	-4	-2
COc1ccc(-n2c(=S)[nH]c3cc(C(=O)Nc4ccc5c(c4)CCC5)ccc3c2=O)cc1OC	3	-1	0	0	.	.
COc1cc(CN2CCN(Cc3ccc(F)cc3)CC2)cc(OC)c1OC	-2	84*	0	1	13	10
CC(=O)NC(c1ccc(Cl)cc1Cl)c1cc(Cl)c2cccnc2c1O (stereo not given)	20	4	0	0	.	.
CCOC(=O)Cc1ccc(N(Cc2ccc(Cl)cc2)S(=O)(=O)c2cc(C)ccc2C)cc1	-8	9	0	5	.	.
Cc1cc(NC(=O)c2ccccc2)n(-c2nc3ccccc3[nH]2)n1	4	11	0	-2	.	.
CC(C)n1cnc2c(NCCCN3CCCC3=O)nc(NCCCN3CCCC3=O)nc21	-1	10	0	3	.	.
O=C(CCC(=O)N/N=C/c1ccccc1)NCc1ccccc1	1	-12	0	1	.	.
CC1Cc2ccccc2N1C(=O)CNCC(c1ccccc1)N(C)C (stereo not given)	-3	67*	-1	0	16	25
Cc1ccc2nc(/N=C/c3cc([N+](=O)[O-])cc([N+](=O)[O-])c3O)sc2c1	21	51*	0	-3	-3	2
